Reference: PubChem BioAssay (Tox21)
“And” between values parts separate entries of the source, which are not always exact repeats. Equal entries are not always repeated. Inconclusive results are not listed. The source made the active and inactive calls. Unless noted, calls follow the shape of the dose curve; as a rule, active = well fitted curve in the direction sought with a large enough effect in the repeat runs; inconclusive = weak or mixed curves; inactive = no such curve, though single readings can be large; an effect the other way counts as inactive or inconclusive.

Columns and labels:
[1] = qHTS assay to identify small molecule antagonists of the androgen receptor (AR) signaling pathway using the MDA cell line in the presence of 0.5 nM R1881 - cell viability counter screen (AID 1259242); also: nearly all actives have a fitted effect of over 45% in size
Procedure, shortened: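 Live-cell protease activity was measured by CellTiter-Fluor fluorescence after 30 min. Before that, MDA-kb2 MMTV-luciferase cells had 16 hr at 37C without CO2, exposed to test compounds and 0.5 nM R1881 final.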

[2] = target: Estrogen receptor (Homo sapiens) (UniProt P03372); experiment: qHTS assay to identify small molecule antagonists of the estrogen receptor alpha (ER-alpha) signaling pathway using the BG1 cell line in the presence of 0.1 nM 17-beta-estradiol (AID 1259244); also: nearly all actives have a fitted effect of over 50% in size
Chain of Estrogen receptor (Homo sapiens) (P03372 whole entry, looked up): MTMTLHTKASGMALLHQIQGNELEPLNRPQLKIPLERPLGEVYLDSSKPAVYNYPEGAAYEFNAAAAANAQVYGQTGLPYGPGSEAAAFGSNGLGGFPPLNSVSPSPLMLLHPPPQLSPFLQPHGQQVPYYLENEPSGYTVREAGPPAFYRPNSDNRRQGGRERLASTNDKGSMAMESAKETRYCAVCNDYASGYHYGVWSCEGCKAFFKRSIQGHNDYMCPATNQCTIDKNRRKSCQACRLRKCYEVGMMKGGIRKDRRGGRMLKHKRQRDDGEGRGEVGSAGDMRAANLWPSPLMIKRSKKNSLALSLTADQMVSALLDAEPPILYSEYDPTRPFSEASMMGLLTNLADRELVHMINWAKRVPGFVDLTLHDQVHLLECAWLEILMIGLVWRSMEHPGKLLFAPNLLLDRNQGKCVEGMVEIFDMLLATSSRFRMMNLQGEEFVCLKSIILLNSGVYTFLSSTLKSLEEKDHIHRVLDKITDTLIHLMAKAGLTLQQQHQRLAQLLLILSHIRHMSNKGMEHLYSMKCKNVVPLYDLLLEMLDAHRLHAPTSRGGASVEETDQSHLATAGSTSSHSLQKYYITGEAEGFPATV
Procedure, shortened: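 Luciferase luminescence (ONE-Glo, 30 min at room temperature) was read after 22 hr at 37C exposure to compounds plus 17beta-estradiol at 0.1 nM final. Cells were VM7Luc4E2 with endogenous ER-alpha and an ERE-driven luciferase, pre-cultured 5 days in hormone-depleted medium.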

[3] = qHTS assay to identify small molecule HDAC inhibitors - cell viability counter screen (AID 1259365); also: series mostly up to about 92 µM; nearly all actives have a fitted effect of over 50% in size
Procedure, shortened: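 Wild-type HCT-116 cells were seeded at 1,500 per well, incubated overnight at 37 C, then exposed to compounds in DMSO for 2hr. Viability was read by CellTiter-Glo luminescence after 30min at room temperature.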

[4] = qHTS assay to identify small molecule agonists of the sonic hedgehog signaling (Shh) pathway - cell viability counter screen (AID 1259366); also: nearly all actives have a fitted effect of over 50% in size
Procedure, shortened: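 NIH/3T3-derived 3T3 Gli1-Luc cells (stable Gli1-responsive firefly luciferase reporter) were seeded, rested 4 hr at 37 C/5% CO2, then exposed to compounds in DMSO for 24 hr; viability was read by CellTiter-Fluor fluorescence in the same wells.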

[5] = qHTS assay to identify small molecule antagonists of the sonic hedgehog signaling (Shh) pathway - cell viability counter screen (AID 1259367); also: nearly all actives have a fitted effect of over 55% in size
Procedure, shortened: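 CellTiter-Fluor signal in conditioned medium-stimulated 3T3 Gli1-Luc cells, 23 hr compound exposure, 37C.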

[6] = qHTS assay to identify small molecule agonists of the sonic hedgehog signaling (Shh) pathway (AID 1259368; calls by dose curve; also: series mostly up to about 92 µM; nearly all actives have a fitted effect of over 15% in size)
Procedure, shortened: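 Luminescence was read after 30 min at room temperature with luciferase reagent. Before that, 3T3Gli1-Luc cells (NIH/3T3 clone, stable Gli1-Luc reporter; 2,000/well) were exposed to compounds for 24 hr at 37C, 5% CO2, compounds being added 4 hr post-plating.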

[7] = target: Estrogen receptor beta (Homo sapiens) (UniProt Q92731); experiment: qHTS assay to identify small molecule agonists of the estrogen receptor beta (ER-beta) signaling pathway (AID 1259377; active = well fitted activation curve with a large enough effect in the signal ratio in the repeat runs, not every such curve was filed as active; the % refers to the signal ratio)
Chain of Estrogen receptor beta (Homo sapiens) (Q92731 whole entry, looked up): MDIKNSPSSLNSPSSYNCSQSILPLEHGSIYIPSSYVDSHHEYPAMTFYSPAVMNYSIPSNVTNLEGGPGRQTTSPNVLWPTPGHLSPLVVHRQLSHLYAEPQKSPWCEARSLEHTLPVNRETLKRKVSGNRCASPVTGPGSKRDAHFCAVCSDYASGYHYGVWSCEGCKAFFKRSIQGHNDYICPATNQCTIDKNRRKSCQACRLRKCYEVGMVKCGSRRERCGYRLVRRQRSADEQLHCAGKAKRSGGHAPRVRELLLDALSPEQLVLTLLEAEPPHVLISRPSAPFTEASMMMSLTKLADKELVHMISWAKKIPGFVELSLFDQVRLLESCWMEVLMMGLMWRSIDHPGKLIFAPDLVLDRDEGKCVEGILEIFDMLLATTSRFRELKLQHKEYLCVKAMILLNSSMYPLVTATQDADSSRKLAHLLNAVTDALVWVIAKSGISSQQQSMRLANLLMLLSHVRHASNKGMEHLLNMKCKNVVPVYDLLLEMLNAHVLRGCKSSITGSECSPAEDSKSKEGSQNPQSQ
Procedure, shortened: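 ER-beta-UAS-bla HEK293T (GripTite) cells carrying a UAS-driven beta-lactamase reporter, in medium with 2% charcoal-stripped FBS, were exposed to compounds for 16 hr at 37C; LiveBLAzer B/G FRET substrate was then added and fluorescence read after 2 hours at room temperature.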

[8] = target: Estrogen receptor beta (Homo sapiens) (UniProt Q92731); experiment: qHTS assay to identify small molecule antagonists of the estrogen receptor beta (ER-beta) signaling pathway (AID 1259378; active = well fitted inhibition curve with a large enough effect in the signal ratio in the repeat runs, not every such curve was filed as active; the % refers to the signal ratio; also: potency is read from the fitted curve at half-maximal effect)
Procedure, shortened: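 Antagonist mode: compounds added to beta-lactamase reporter HEK293T ER-beta-UAS cells stimulated with E2 (1nM final), 16 hr at 37C. LiveBLAzer B/G FRET substrate, 2 hours room temperature, fluorescence read-out.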

[9] = qHTS assay to identify small molecule agonists of the androgen receptor (AR) signaling pathway in the presence of an antagonist - cell viability counter screen (AID 1259379); also: nearly all actives have a fitted effect of over 25% in size; also: potency is read from the fitted curve at half-maximal effect
Procedure, shortened: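 Cytotoxicity counter-screen run in the same wells as the nilutamide-challenged (3.0 µM final) AR agonist assay in MDA-kb2 cells. Compounds tested at 15 concentrations for 16 h, 37 °C without CO2; CellTiter-Fluor fluorescence read.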

[10] = qHTS assay to identify small molecule agonists of the estrogen receptor beta (ER-beta) signaling pathway - cell viability counter screen (AID 1259380); also: nearly all actives have a fitted effect of over 30% in size; also: potency is read from the fitted curve at half-maximal effect
Procedure, shortened: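 Cell viability counter screen: CellTiter-Glo luminescence (30 min, room temperature) measured in the same wells as the beta-lactamase readout, after 16 hr compound exposure at 37C of ER-beta-bla HEK293T cells in 2% charcoal-stripped FBS medium.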

[11] = qHTS assay to identify small molecule antagonists of the estrogen receptor beta (ER-beta) signaling pathway - cell viability counter screen (AID 1259382); also: nearly all actives have a fitted effect of over 55% in size; also: potency is read from the fitted curve at half-maximal effect
Procedure, shortened: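 Cytotoxicity was measured in the same wells by CellTiter-Glo luminescence after 30 min at room temperature. Cells were ER-beta-bla HEK293T in charcoal-stripped serum, given compound together with 1 nM E2 and incubated 16 h at 37C.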

[12] = target: Estrogen receptor (Homo sapiens) (UniProt P03372); experiment: qHTS assay to identify small molecule agonists of the estrogen receptor alpha (ER-alpha) signaling pathway in the presence of an antagonist (AID 1259383; calls by dose curve; also: top concentration of the series differs between compounds; nearly all actives have a fitted effect of over 15% in size)
Procedure, shortened: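 Agonist-mode confirmation run in the presence of 10.0nM (final) ICI-182,780 antagonist. The reporter was ERE-driven luciferase in VM7Luc4E2 cells, grown in charcoal-stripped serum. Cells were exposed to 15-concentration compound series for 22hr, then ONE-Glo luminescence was read.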

[13] = qHTS assay to identify small molecule agonists or antagonists of the thyroid stimulating hormone receptor (TSHR) signaling pathway - wild type cell line counter screen (AID 1259384; calls by dose curve)
Procedure, shortened: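 Counter screen in untransfected Hek293: compounds (15-point titration, triplicate) plus phosphodiesterase inhibitor Ro20-1724 added after 18 h plating; 30 min RT. Intracellular cAMP via competitive d2/cryptate immunoassay, 1 h incubation.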

[14] = qHTS assay to identify small molecule agonists of the estrogen receptor alpha (ER-alpha) signaling pathway in the presence of an antagonist - cell viability counter screen (AID 1259386); also: series mostly up to about 92 µM; nearly all actives have a fitted effect of over 30% in size
Procedure, shortened: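 Compounds tested at 15 concentrations for 22 h at 37C alongside 10.0nM (final) ICI-182,780 antagonist, in VM7Luc4E2 cells grown in phenol red-free, charcoal-stripped medium. Viability read by CellTiter-Fluor fluorescence after 1 h reagent incubation.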

[15] = qHTS assay to identify small molecule HDAC inhibitors (AID 1259364); also: top concentration of the series differs between compounds; nearly all actives have a fitted effect of over 45% in size
Procedure, shortened: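 Luminescence read after 30 min room-temperature HDAC-Glo incubation measures cellular class I/II HDAC activity. Compounds were applied for 2 hr at 37 C to HCT-116 wild-type cells seeded the day before.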

[16] = qHTS assay to identify small molecule antagonists of the sonic hedgehog signaling (Shh) pathway (AID 1259369; calls by dose curve; also: nearly all actives have a fitted effect of over 45% in size; also: potency is read from the fitted curve at half-maximal effect)
Procedure, shortened: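 Antagonist mode: compound added to 3T3 Gli1-Luc cells followed by conditioned-medium stimulation, 24 h at 37 C, 5% CO2. Inhibition taken as loss of Gli1-driven luciferase luminescence.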

[17] = target: Thyrotropin receptor (Homo sapiens) (UniProt P16473); experiment: qHTS assay to identify small molecule antagonists of the thyroid stimulating hormone receptor (TSHR) signaling pathway (AID 1259385; calls by dose curve; also: nearly all actives have a fitted effect of over 20% in size)
Chain of Thyrotropin receptor (Homo sapiens) (P16473 whole entry, looked up): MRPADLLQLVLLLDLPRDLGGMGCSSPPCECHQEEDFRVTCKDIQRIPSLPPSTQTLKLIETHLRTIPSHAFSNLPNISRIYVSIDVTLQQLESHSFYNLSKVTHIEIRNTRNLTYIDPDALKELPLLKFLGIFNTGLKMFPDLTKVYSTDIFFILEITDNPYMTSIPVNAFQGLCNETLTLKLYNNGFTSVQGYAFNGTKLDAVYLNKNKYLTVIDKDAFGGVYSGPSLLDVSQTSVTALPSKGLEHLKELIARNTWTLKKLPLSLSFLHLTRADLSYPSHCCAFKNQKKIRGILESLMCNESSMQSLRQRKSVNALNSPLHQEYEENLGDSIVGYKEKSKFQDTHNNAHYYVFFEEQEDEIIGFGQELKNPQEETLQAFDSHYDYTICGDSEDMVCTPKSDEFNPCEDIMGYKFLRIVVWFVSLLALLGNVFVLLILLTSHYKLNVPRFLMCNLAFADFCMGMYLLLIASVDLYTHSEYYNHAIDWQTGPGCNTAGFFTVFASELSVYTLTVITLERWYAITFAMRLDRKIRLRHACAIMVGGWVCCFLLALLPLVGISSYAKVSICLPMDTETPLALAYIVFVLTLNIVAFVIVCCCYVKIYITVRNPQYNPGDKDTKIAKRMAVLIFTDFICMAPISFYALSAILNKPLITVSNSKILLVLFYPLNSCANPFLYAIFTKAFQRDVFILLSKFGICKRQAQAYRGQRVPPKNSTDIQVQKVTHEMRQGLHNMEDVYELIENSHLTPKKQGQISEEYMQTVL
Procedure, shortened: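 Antagonist mode: compound-treated TSHR-expressing HEK293 cells were stimulated with 1.5 ng/mL TSH (final) in presence of Ro20-1724 for 30 min at RT. HTRF cAMP detection after 1 h; each compound tested at 15 concentrations, triplicate.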

[18] = qHTS assay to identify small molecule phospholipidosis (PLD) inducers (AID 1259344; active = well fitted curve in the direction sought with a large enough effect; an effect the other way counts as inactive or inconclusive)
Procedure, shortened: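 Accumulated phospholipid, stained red by LipidTOX during 24 h compound treatment of HepG2 cells at 37 C, is quantified from images as pit number and intensity, normalised per cell using Hoechst-stained nuclei.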

[19] = target: Androgen receptor (Homo sapiens) (UniProt P10275); experiment: qHTS assay to identify small molecule agonists of the androgen receptor (AR) signaling pathway in the presence of an antagonist (AID 1259381; calls by dose curve; also: nearly all actives have a fitted effect of over 15% in size)
Chain of Androgen receptor (Homo sapiens) (P10275 whole entry, looked up): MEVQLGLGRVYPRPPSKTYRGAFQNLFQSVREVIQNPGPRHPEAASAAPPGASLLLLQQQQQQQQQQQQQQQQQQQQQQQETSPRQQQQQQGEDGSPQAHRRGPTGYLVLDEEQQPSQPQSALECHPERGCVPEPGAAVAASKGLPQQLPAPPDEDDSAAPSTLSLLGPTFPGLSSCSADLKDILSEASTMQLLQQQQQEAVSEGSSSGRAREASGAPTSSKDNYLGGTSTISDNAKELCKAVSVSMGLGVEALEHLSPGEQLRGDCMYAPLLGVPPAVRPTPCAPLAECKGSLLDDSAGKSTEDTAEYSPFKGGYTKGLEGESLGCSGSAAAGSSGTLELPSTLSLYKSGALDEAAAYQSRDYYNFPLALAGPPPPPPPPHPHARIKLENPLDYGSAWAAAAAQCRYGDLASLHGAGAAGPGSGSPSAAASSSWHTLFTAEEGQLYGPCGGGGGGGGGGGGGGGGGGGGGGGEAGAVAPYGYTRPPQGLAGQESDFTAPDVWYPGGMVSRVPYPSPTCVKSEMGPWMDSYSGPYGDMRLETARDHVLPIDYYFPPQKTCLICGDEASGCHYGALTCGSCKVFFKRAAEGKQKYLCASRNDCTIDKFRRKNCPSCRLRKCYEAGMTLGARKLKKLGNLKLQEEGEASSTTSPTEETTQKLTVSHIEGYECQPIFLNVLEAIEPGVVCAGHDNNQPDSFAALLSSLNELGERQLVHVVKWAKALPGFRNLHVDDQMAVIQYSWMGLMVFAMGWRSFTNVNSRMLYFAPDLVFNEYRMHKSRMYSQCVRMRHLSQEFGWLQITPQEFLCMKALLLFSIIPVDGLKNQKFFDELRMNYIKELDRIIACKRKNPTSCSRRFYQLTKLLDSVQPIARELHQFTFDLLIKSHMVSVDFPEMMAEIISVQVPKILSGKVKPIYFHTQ
Procedure, shortened: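 Agonist-mode confirmation run against 3.0 uM final nilutamide: compounds titrated at 15 concentrations onto MDA-kb2 MMTV-luciferase reporter cells. Luminescence measured with ONE-Glo following 16 hr incubation, 37C, 0% CO2.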

Measured: Potency

CC(C)(C)C1=CC(=O)C=C(C(C)(C)C)C1=O
not listed: [15] | [16] | [17] | [18] | [19]
inactive: all other assays above

O=C(O)CCCCCCC(=O)O
not listed: [2] | [12] | [18] | [19]
inactive: all other assays above

CC(=O)Nc1ccc(O)cc1
not listed: [2] | [7] | [8] | [12] | [13] | [17] | [18] | [19]
inactive: all other assays above

CCCCCCCCCCCC(=O)N(CC)CC
not listed: [2] | [7] | [8] | [12] | [17] | [18] | [19]
inactive: all other assays above

O=C(O)CCn1c2c(c3ccccc31)C[C@H](NS(=O)(=O)c1ccc(F)cc1)CC2
not listed: [2] | [7] | [8] | [12] | [13] | [16] | [17] | [19]
inactive: all other assays above

O=C1Nc2ccc(Cl)cc2[C@@](C#CC2CC2)(C(F)(F)F)O1
active: [8] 23.7 µM
not listed: [2] | [10] | [11] | [16] | [18] | [19]
inactive: all other assays above

C/C=C/c1ccc(OC)c(OC)c1
not listed: [2] | [12] | [18] | [19]
inactive: all other assays above

CCN(CC)CCOC(=O)C1(C2CCCCC2)CCCCC1
active: [10] 26.6 µM
not listed: [4] | [8] | [11] | [15] | [16] | [17] | [18]
inactive: all other assays above

NCCCC(O)(P(=O)(O)O)P(=O)(O)O
not listed: [2] | [7] | [8] | [12] | [16] | [18] | [19]
inactive: all other assays above

CN(C)CCCN1c2ccccc2CCc2ccccc21
active: [16] 8.63 µM and 4.73 µM | [9] 61.1 µM | [10] 30.6 µM and 23.7 µM | [11] 27.3 µM and 23.7 µM
inactive: [1] | [15] | [3] | [4] | [5] | [6] | [14]

CCOC(=O)CN
not listed: [2] | [7] | [8] | [12] | [16] | [18] | [19]
inactive: all other assays above

Nc1ncnc2c1ncn2[C@@H]1O[C@H](COP(=O)(O)O)[C@@H](O)[C@H]1O
active: [10] 26.6 µM
not listed: [2] | [3] | [7] | [8] | [12] | [17] | [19]
inactive: all other assays above

C1CC(COCC2CO2)CCC1COCC1CO1 (stereo not drawn)
not listed: [7] | [8] | [10] | [15] | [18] | [19]
inactive: all other assays above

CCNc1nc(NC(C)CC)nc(OC)n1 (stereo not drawn)
active: [16] 30.6 µM
not listed: [2] | [7] | [8] | [12] | [17] | [18] | [19]
inactive: all other assays above

Cc1occc1SSc1ccoc1C
not listed: [2] | [10] | [12] | [16] | [18] | [19]
inactive: all other assays above

CCCCCCCC/C=C\CCCCCCCC(=O)NCc1ccc(O)c(OC)c1
not listed: [2] | [7] | [8] | [10] | [12] | [13] | [17] | [19]
inactive: all other assays above

CCc1ccc(O)c(C(C)(C)C)c1
not listed: [10] | [11] | [15] | [17] | [18] | [19]
inactive: all other assays above

CCCCCCOc1ccc(O)cc1
not listed: [5] | [8] | [10] | [11] | [15] | [18]
inactive: all other assays above

CCN(CC)CCCN(c1ccccc1)C1Cc2ccccc2C1
active: [16] 15 µM | [9] 29.8 µM | [10] 11.9 µM
not listed: [6] | [8] | [11] | [15] | [18] | [19]
inactive: all other assays above
